Bioassay records deposited in PubChem by National Center for Advancing Translational Sciences (NCATS).
Only some compounds are listed: those with a hit (about 10% of all), similar ones and a draw of the others.
NIH3T3 tox: Cytotoxic Profiling in NIH 3T3 Cell Line of Diverse Libraries Using Quantitative High-Throughput Screening. NIH 3T3 viability, CellTiter-Glo ATP luminescence, 48-72 h. Potency, µM (doses to about 96.7 µM), most hits filed as inhibitors. 94,000 compounds, 4.3% hits; note: nearly all actives have a fitted effect of over 55% in size
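First NIH 3T3 cells are plated at 400 cells/well; next compound is pinned in; then plates incubate 48 or 72 hr at 37 °C; finally CellTiter-Glo is added and luminescence read after 10 min.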
FLuc inh-1: Firefly luciferase inhibition profiling of diverse chemical library using quantitative high-throughput screening; Luciferin 4-monooxygenase (Photinus pyralis), P08659; 76,000 compounds, 2.5% hits; purified P. pyralis luciferase, luminescence, biochemical; Potency, µM (titrated, usually from 115 µM), actives largely listed as inhibitors; note: nearly all actives have a fitted effect of over 65% in size
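Purified P. pyralis luciferase (10nM final) in 50mM Tris acetate pH 7.5, 10mM Mg acetate, 0.01% Tween-20, 0.05% BSA with 10uM D-luciferin and 10uM ATP. Compounds titrated qHTS. Luminescence imaged on CCD.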
NPR1 antag: Natriuretic polypeptide receptor (hNpr1) antagonism - Primary qHTS; Potency, µM (series often up to 46.3 µM), hits mostly inhibitors; HEK293 hNpr1 GloSensor cGMP, ANP-stimulated luminescence; AID 1347048, 2019; Atrial natriuretic peptide receptor 1 (Homo sapiens), P16066; 76,000 compounds, 1.6% hits; calls by dose curve; note: nearly all actives have a fitted effect of over 60% in size
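Compound pre-incubated 30 min at room temperature on GloSensor-loaded HEK293 cells stably carrying hNpr1 and the pGS-40F cGMP biosensor. Stimulation uses hNppA at 0.1 nM final; luminescence is taken at baseline and 20 min post-agonist.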
HEK293 tox: Cytotoxic Profiling in HEK 293 Cell Line of Diverse Libraries Using Quantitative High-Throughput Screening | 94,000 compounds, 6.6% hits | HEK 293 viability, ATP luminescence (CellTiter-Glo), 48-72 h | Potency, µM (series often up to 115 µM), most hits filed as inhibitors; note: nearly all actives have a fitted effect of over 60% in size
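Cytotoxicity was scored by loss of ATP-coupled luminescence (CellTiter-Glo) in HEK 293 cells. Compound treatment ran 48 or 72 hr at 37 degree Celsius, 5% CO2, 95% humidity.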
GPT2 inhibitor: Primary qHTS assay for inhibitors of Glutamate pyruvate transaminase 2 (GPT2); Alanine aminotransferase 2 (Homo sapiens), Q8TD30; Recombinant GPT2, coupled pyruvate oxidase/HRP Amplex Red fluorescence; Potency, µM (top dose mostly 57.7 µM), usual class: inhibitors; 100,000 compounds, 0.25% hits; AID 1671188, 2021; note: nearly all actives have a fitted effect of over 60% in size
Target sequence (Q8TD30 whole entry, looked up): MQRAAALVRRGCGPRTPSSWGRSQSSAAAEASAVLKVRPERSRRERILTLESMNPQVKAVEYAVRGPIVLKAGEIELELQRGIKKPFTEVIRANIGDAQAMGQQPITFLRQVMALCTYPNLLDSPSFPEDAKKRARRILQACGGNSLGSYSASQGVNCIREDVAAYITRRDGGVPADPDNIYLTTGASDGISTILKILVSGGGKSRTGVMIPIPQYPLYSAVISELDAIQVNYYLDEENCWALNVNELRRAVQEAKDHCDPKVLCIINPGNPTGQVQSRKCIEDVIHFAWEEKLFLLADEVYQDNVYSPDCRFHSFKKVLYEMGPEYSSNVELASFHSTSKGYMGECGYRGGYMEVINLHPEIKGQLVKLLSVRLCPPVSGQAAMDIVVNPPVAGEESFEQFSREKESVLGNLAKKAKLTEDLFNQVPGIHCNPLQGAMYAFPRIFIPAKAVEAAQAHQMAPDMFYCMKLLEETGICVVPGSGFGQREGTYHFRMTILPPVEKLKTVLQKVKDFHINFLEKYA
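GPT2 10ng/uL, a-KG 250uM, L-Ala 2mM, HEPES pH7.5 + 0.0001% Tween; 30 min RT. Then Amplex mix (PO/HRP/ThPP), 30 min RT dark, fluorescence. AOA 50uM used as positive control.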
FLuc SDR no ATP: Firefly luciferase (FLuc-C-HiBiT) SDR gain of signal screen - without ATP; AID 1963318, 2024; 1,300 compounds, 7.8% hits; Purified FLuc-C-HiBiT, Nano-Glo HiBiT luminescence, no ATP; shares compounds with FLuc inh-1; Potency, µM (titrated, usually from 32.7 µM), most hits filed as activators; note: nearly all actives have a fitted effect of over 55% in size
FLuc SDR ATP: Firefly luciferase (FLuc-C-HiBiT) SDR gain of signal screen - plus ATP | shares compounds with FLuc inh-1 | purified FLuc-C-HiBiT + ATP, HiBiT complementation luminescence | Potency, µM (top dose mostly 32.7 µM), most hits filed as activators | 1,300 compounds, 8.7% hits | AID 1963319, 2024;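 note: signal reports ligand binding via conformational change of the enzyme rather than luciferase catalysis; nearly all actives have a fitted effect of over 55% in size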
FLuc inh-2: Firefly luciferase (FLuc-C-HiBiT) enzymatic inhibition screen - Functional assay; shares compounds with FLuc inh-1; purified FLuc-C-HiBiT enzyme, luciferin luminescence; AID 1963320, 2024; Potency, µM (top dose mostly 32.7 µM), hits mostly inhibitors; 1,300 compounds, 42% hits; note: nearly all actives have a fitted effect of over 70% in size
A number is an active result; – = inactive; ? = inconclusive; · = no result given; [ ] = dose if it differs, or a comment. Unless noted, calls come from the whole dose curve; as a rule, active = well fitted curve in the direction sought with a large enough effect; inconclusive = small, poorly fitted or top-dose-only effect, or another doubt; inactive = no such curve, though single readings can be large; an effect the other way counts as inactive or inconclusive.

SMILES	NIH3T3 tox	FLuc inh-1	NPR1 antag	HEK293 tox	GPT2 inhibitor	FLuc SDR no ATP	FLuc SDR ATP	FLuc inh-2
O=C(Cc1ccccc1O)N1CCCC(CCc2c(F)cccc2F)C1 (centres undefined)	?	–	–	?	–	·	·	·
COc1cc(C)ccc1OCc1cc(C(=O)NCc2n[nH]c3c2CCC3)no1	?	11.2µM	–	?	?	–	–	?
O=C(COc1ccccc1)N1CCNc2cnc(Nc3cccc(F)c3)nc2C1	?	–	–	?	–	·	·	·
CCC(C)(C)NC(=O)c1cccc2c1CCN2C(=O)Nc1cccc(C)c1	–	7.9µM	–	?	–	?	11µM	7.9µM
Nc1nc2c([nH]c(=O)n2C2CC(O)C(CO)O2)c(=O)[nH]1 (centres undefined)	·	·	·	·	·	–	–	–
O=C1Nc2ccc(C(=O)c3ccco3)cc2/C1=C/c1cc(Cl)c(O)c(Cl)c1	·	·	·	·	·	–	–	11.1µM
Cc1ccc(CN2CCC3(CCNCC3)C2)c(Cl)c1Cl	?	–	–	?	–	·	·	·
COc1cc(OC)cc(C(=O)NC2CCN(c3cc(-c4cccs4)[nH]n3)C2)c1 (centres undefined)	?	–	–	?	?	·	·	·
CCOc1cccc(CNC(=O)C2CCN(c3cc(C(F)(F)F)ncn3)CC2)c1	?	–	?	?	–	·	·	·
CCOC(=O)c1ccc(NC(=O)CC2CCCCN(C)C2=O)cc1 (centres undefined)	–	–	–	–	–	·	·	·
Cc1noc(C)c1S(=O)(=O)N1CCCC1c1nncn1C1CCCC1 (centres undefined)	–	·	·	–	–	·	·	·
COc1ccc(-c2cnc3n[nH]c(-c4ccc(OC)c(F)c4)c3n2)cn1	?	–	–	?	–	·	·	·
Cc1cc(-c2cc3c(cn2)CN(Cc2nccn2C)CCN3)ccn1	·	·	·	·	·	–	–	?
O=C(NCc1ccc(F)cc1)C1CCN(C(=O)c2ncn3c2COC(c2ccccc2)C3)CC1 (centres undefined)	–	14.1µM	–	–	–	–	?	5.56µM
CCn1ccc2sc(C)c(C(=O)NCc3ccc(F)cc3Cl)c2c1=O	–	–	–	–	–	·	·	·
CC(C)(C)C(=O)Nc1ccc(-c2nc3ccccc3s2)cc1	·	·	·	·	·	0.078µM	0.044µM	0.02µM
CCc1ccc(C2=CC(c3cccc(C)c3)n3c(nc4ccccc43)N2)cc1 (centres undefined)	·	·	·	·	·	11.1µM	?	0.881µM
COc1ccc(NC(=O)N2CCc3c(C(=O)N(C)Cc4ccco4)cccc32)cc1	–	4µM	?	?	–	?	2.5µM	1.8µM
Cc1cc(C)cc(-c2ccc(CN3CCCC3C(=O)NCC(F)(F)F)cc2)c1 (centres undefined)	?	·	·	?	–	·	·	·
N#C/C(=C\c1ccc(-c2cc(Cl)ccc2Cl)o1)C(=O)Nc1ccccc1C(=O)O	·	·	·	·	·	–	–	?
CCOC(=O)c1ccc(NC(=O)CSc2nnc(CNC(=O)c3ccc(OC)cc3)n2CC)cc1	·	·	·	·	·	–	–	?
Cc1ccc(-c2noc(-c3nc(C(C)C)no3)n2)cc1	–	7.1µM	–	–	–	–	–	?
COc1cc(C(=O)Nc2cc(C)c(O)c(-c3nc4ccccc4s3)c2)cc(OC)c1OC	·	·	·	·	·	–	–	–
O=C(NC1CCCN(c2cc(-c3ccc(F)cc3)[nH]n2)C1)c1ccccc1Cl (centres undefined)	–	–	–	?	–	·	·	·
c1ccc(Nc2ncc(-c3ccccc3)o2)cc1	·	·	·	·	·	?	?	0.785µM
